A short description of assay [1]: compounds altering circadian rhythm period length – cell-based, LOPAC library, luminescence reporter (AID 2774; call rule not given here;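 further: values are relative to mean of DMSO wells on each plate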). To be noted: circadian reporter cells, at 7 µM, actives lie on both sides.
The test system of assay [2] is Hepatitis C virus NS3 helicase. Briefly: blockers of NS3h binding to ssDNA – biochemical, fluorescence polarization, LOPAC1280 library, primary screen (AID 687035; in the data active means inhibition above about 37%). Particulars: Purified HCV NS3 helicase, Cy5-dT15 ssDNA binding fluorescence polarization; stronger effect = higher value; concentration not given here. (Fluorescence polarisation rises when a labelled molecule tumbles more slowly, as on binding a larger partner.)

Assay [3] in a line: compounds altering Cy5-DNA-NS3h complex signal – biochemical, LOPAC1280, artefact control for HCV NS3 helicase inhibitor project (AID 687037; call rule not given here). To be noted: Cy5-DNA-NS3h complex fluorescence interference counterscreen. In general terms: A counterscreen serves to expose hits that act by an unwanted route or on another target.
Assay [4] is described as follows: blockers of cellular phospholipid synthesis – cell-based, LOPAC library, screen 4, primary screen (AID 1347384; call rule not given here). Particulars: animal cells, phospholipid biosynthesis inhibition screen; at 10 µM.
Assay [5] is described as follows: P. berghei load reduction in hepatocytes – cell-based, HepG2, luciferase luminescence, HepG2 viability, primary screen (AID 624349; in the data active means parasite load remaining mostly below about 12%, no sharp cut-off; inactive means mostly above about 10%;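 further: 100% = mean of DMSO negative control wells on the same plate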). To be noted: P. berghei liver stage in HepG2, luciferase luminescence, concentration not given here; parasite load remaining: stronger effect = lower value; viability: measured here: HepG2 viability without parasites.
Assay [6] in a line: viability loss in pontine glioma line – cell-based, SU-DIPG-XVII, MIPE5.0, CellTiter-Glo, qHTS, dose response (AID 1347060; cut-off not given, nearly all actives have AC50 up to about 26 µM;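 on AC50: cells exposed to compound for 48 hours before viability readout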). To be noted: CellTiter-Glo ATP luminescence.
The nature of assay [7]: viability loss in pontine glioma line – cell-based, SU-DIPG-XIII, MIPE4.0, CellTiter-Glo, qHTS, dose response (AID 1347061; cut-off not given, nearly all actives have AC50 up to about 37 µM;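 further: cells exposed to compound for 48 hours before readout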). To be noted: CellTiter-Glo ATP luminescence. On the technique in general: ATP-based viability assays read luminescence as a measure of living cells.
Assay [8] can be described thus: viability loss in pontine glioma line – cell-based, JHH-DIPG-1, MIPE4.0, CellTiter-Glo, qHTS, dose response (AID 1347062; cut-off not given, nearly all actives have AC50 up to about 27 µM;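 on AC50: cells exposed to compound for two days before readout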). To be noted: JHH-DIPG-1 viability, CellTiter-Glo ATP luminescence.
Assay [9] can be described thus: viability loss in pontine glioma line – cell-based, SU-DIPG-IV, MIPE4.0, CellTiter-Glo, qHTS, dose response (AID 1347063; cut-off not given, nearly all actives have AC50 up to about 30 µM;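 further: compound exposure lasted 48 hours before the viability readout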). Particulars: CellTiter-Glo ATP luminescence.
Assay [10] is described as follows: growth inhibition, single agent or in combination, cell-based, chromothripsis tumors, cisplatin or BGB combos (AID 1671449).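 Further: cells exposed for 96 hours; 0% = vehicle DMSO and 100% = killing by high DMSO.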 Particulars: LFS_MB_P medulloblastoma cells.
The nature of assay [11]: growth inhibition, single agent and combos, cell-based, chromothripsis tumors, cisplatin or BGB combos (AID 1671450).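 Further: cells exposed to compound for four days; 0% = vehicle DMSO and 100% = cell killing by high DMSO.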 Particulars: HDN33 neuroblastoma cells, stronger effect = higher value.
Assay [12] can be described thus: growth inhibition, single agents and combos, HTB85, cell-based, BGB or cisplatin IC20 combos, synergistic combos for chromothripsis tumors (AID 1671453).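 Further: cells exposed for 96 hours before readout; 0% = vehicle DMSO and 100% = high DMSO killing control.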 Particulars: HTB85 osteosarcoma cells, drug combinations, stronger effect = higher value.
A short description of assay [13]: growth inhibition, MDA-MB-436, cell-based, BGB or cisplatin combos, synergistic combos for chromothripsis tumors (AID 1671458; call rule not given here;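 further: cells exposed for 96 hours; 0% = vehicle DMSO and 100% = killing by high DMSO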). To be noted: MDA-MB-436 breast carcinoma growth inhibition, drug combinations, stronger effect = higher value.
Assay [14] in a line: BT084 cell growth, single and combined drugs, ICGC_MB145, cisplatin and BGB IC40 combos (AID 1671461).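 Further: cells exposed to drugs for 96 hours; 0% = vehicle DMSO and 100% = high DMSO full killing control.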 Particulars: BT084 medulloblastoma cells, drug combinations, stronger effect = higher value.
A short description of assay [15]: RCMB18 cell growth, single agent and combined, cisplatin and BGB IC40 combos (AID 1671462).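 Further: cells exposed to compound for four days.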 Particulars: RCMB18 medulloblastoma cells, stronger effect = higher value.
Assay [16] is described as follows: CRL1545 cell growth, single agent and combined, cisplatin and BGB IC20 combos (AID 1671464).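 Further: cells exposed to compound for 96 hours before readout; 0% = vehicle DMSO and 100% = high DMSO killing control.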 Particulars: CRL1545 osteosarcoma cells, stronger effect = higher value.
The nature of assay [17]: GFP-Q80 aggregate reduction, neuronal-like cells, cell-based, NGF-treated PC12, GFPQ80 (AID 1614).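 Further: lower means fewer inclusions and 0 means no inclusions at all.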 Particulars: PC12 NGF-treated GFP-polyQ80 inclusion reduction.
Assay [18] in a line: growth inhibition of DIPG cells – cell-based, MIPE4.0 library, CellTiter-Glo luminescence, qHTS (AID 1347066; cut-off not given, nearly all actives have AC50 up to about 30 µM;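 further: cells exposed to compound for 48 hours before readout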). Particulars: SU-DIPG-VI viability, CellTiter-Glo ATP luminescence.
Assay [19] in a line: JHH-DIPG-1 glioma cell viability, MIPE5.0 library, CellTiter-Glo luminescence, qHTS (AID 1347067; cut-off not given, nearly all actives have AC50 up to about 26 µM;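 further: cells exposed to compound for 48 hours before readout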). Particulars: JHH-DIPG-1 glioma viability, CellTiter-Glo ATP luminescence.
The nature of assay [20]: growth inhibition of DIPG cells – cell-based, MIPE5.0 library, qHTS (AID 1347068; cut-off not given, nearly all actives have IC50 up to about 30 µM). To be noted: SU-DIPG-XXV viability.
[21] abbreviates: measured here: with BGB IC20 combination, at 0.5 µM.
[22] abbreviates: measured here: with cisplatin IC20 combination, at 0.5 µM.

Values joined by “and” are separate entries in the source; they are usually repeats but may differ in a detail not shown here. Identical values can stand only once. Inconclusive results are not listed. Active and inactive are the calls of the source. Unless noted, no stated cut-off is given here; in the data, active means inhibition above about 80%; inactive means the rest.

As usually defined, the inhibition is the drop in the measured response relative to a control, in per cent. In general, viability refers to a read-out of living cells in per cent, often relative to untreated cells. By AC50 is commonly meant the concentration at which the activity in the assay is half-maximal.

Regarding `CCOC(=O)C1=C(C)NC(C)=C(C(=O)OC)C1c1cccc([N+](=O)[O-])c1` (centres undefined), the period change in assay [1] is 0.21 h (inactive). For the same compound, the inhibition in [2] was -2% (inactive). Also, in assay [3], the fluorescence ratio (interference) is 0.9 (inactive). The call in [4] was inactive.

In the case of `CC1(C)O[C@@H]2[C@@H](CO[C@@]3(COS(N)(=O)=O)OC(C)(C)O[C@@H]23)O1`, in [5], the parasite load remaining is 169% (inactive) and 59.3% (inactive) and 91.8% (inactive); the viability was 90.1% and 108% and 69.4%.

For the compound `S=c1nc[nH]c2nc[nH]c12`, the parasite load remaining in [5] was 27.1% (inactive) and 38.1% (inactive) and 20.6% (inactive). Besides, the viability in assay [5] is 73.4% and 55.1% and 57.4%. Besides, the AC50 in assay [6] was 1180 nM (active); in [8], 935 nM (active). For the same compound, the outcome in assay [7] and in assay [9] was inactive. For the same compound, the inhibition is -16.7% (inactive) and -25.3% (inactive) and -23.4% (inactive) in assay [10] (at 0.5 µM, stronger effect = higher value); -9.64% and 14% and 16.4% in [10] (measured here: combination with BGB IC20, at 0.005 µM); -23.4% and -1.54% and -20.6% in assay [10] (measured here: combination with BGB IC40, at 0.005 µM); -13.7% and 4.76% and 13.1% in assay [10] (measured here: combination with BGB IC40, at 0.05 µM); -46.7% and -35.2% and -28.2% in assay [10] (measured here: combination with cisplatin, at 0.5 µM, stronger effect = higher value); -18.6% and -9.9% and -19.4% in [10] (measured here: combination with cisplatin, at 5 µM, stronger effect = higher value). Further, the inhibition in assay [11] (BGB combo, at 5 µM) was 6.4% and -7.61% and -1.61%; in [11] (at 0.5 µM) it was 21.5% (inactive) and -7.1% (inactive) and 2.79% (inactive); in assay [11] (cisplatin combo, at 5 µM), 17.2% and 3.9% and 15.7%; in assay [11] (setting [21]), 17.6% and -24.1% and -7.78%; in [11] (setting [22]), 11.8% and -15.2% and -7.14%; in [11] (single agent, at 5 µM) it was 55.5% and 46.9% and 55.8%. The inhibition is -18.6% (inactive) and -13.7% (inactive) and -28.1% (inactive) in assay [12] (at 0.5 µM); -53.8% and -19.7% and -40.4% in assay [12] (measured here: with BGB IC20, at 0.5 µM); -9.25% and -19% and -8.77% in [12] (measured here: with BGB IC20, at 5 µM); -18.6% and -5.87% and -28% in assay [12] (measured here: with cisplatin IC20, at 0.5 µM); -12.1% and 4.25% and -34.8% in [12] (measured here: with cisplatin IC20, at 5 µM); 18.8% and -4.98% and -9.17% in assay [12] (single agent, at 5 µM). The inhibition in assay [13] (at 0.5 µM) is -2.57% (inactive) and -1.27% (inactive) and 12.1% (inactive); in [13] (measured here: BGB combination, at 0.5 µM) it was -26.2% and -7.09% and 10.3%; in assay [13] (measured here: BGB combination, at 5 µM) it was 19.5% and 16% and 25.5%; in [13] (measured here: cisplatin combination, at 0.5 µM), -2.23% and -7.71% and 3.05%; in assay [13] (measured here: cisplatin combination, at 5 µM) it was 44.5% and 28.1% and 46.1%; in assay [14] (at 0.5 µM), -23.3% (inactive) and -12% (inactive) and -13.4% (inactive). Also, the inhibition in [14] (cisplatin combination, at 0.5 µM) is -28% and -16.1% and -18.3%; in assay [14] (cisplatin combination, at 5 µM) it was -59.7% and -17.4% and -65.5%; in assay [14] (measured here: BGB IC40 combination 0.05 uM, at 0.05 µM) it was -9.27% and 73.7% and -6.21%; in assay [14] (single agent, at 5 µM), -10.1% and 19.3% and -6.27%; in assay [15] (at 0.5 µM) it was 0.61% (inactive) and -7.44% (inactive) and -22.1% (inactive); in assay [15] (cisplatin combo, at 5 µM), 12.2% and -28% and -29.1%. For the same compound, the inhibition in assay [15] (measured here: BGB IC40 combination, at 0.05 µM) was 0.705% and 3.13% and 5.02%; in assay [15] (measured here: combination with cisplatin, at 0.5 µM), 30% and -22% and -77.2%; in assay [15] (single agent, at 5 µM) it was -40.6% and 41.7% and -25.7%; in [16] (at 0.5 µM), -26.3% (inactive) and -12.8% (inactive) and -43.8% (inactive); in assay [16] (setting [21]), -10.8% and -54.5% and -18%; in [16] (setting [22]) it was -34% and 8.01% and -56.8%. Also, the inhibition was 2.04% and -10.4% and -14.2% in assay [16] (single agent, at 0.05 µM); 33.1% and 21.8% and 31.5% in assay [16] (single agent, at 5 µM).

Regarding `CC12CC3CC(C)(C1)CC(N)(C3)C2`, the inclusion score in assay [17] was found to be 2. In addition, in [1], the period change is 0.205 h (inactive). Besides, the inhibition in assay [2] was -2% (inactive). Further, the fluorescence ratio (interference) in assay [3] was 1 (inactive). In addition, the half-maximal activity concentration (AC50) in assay [8] is 3320 nM (active). The call in assay [18], in assay [19], in assay [20] and in assay [4] was inactive.

In assay [17], `NCCc1ccc(O)c(O)c1` yielded an inclusion score of 2. Further, the period change in assay [1] is -0.01 h (inactive). Besides, the parasite load remaining in assay [5] was 36.4% (inactive) and 34.7% (inactive) and 21% (inactive). Further, the viability in assay [5] is 120% and 74.1% and 206%. In addition, the inhibition in assay [2] was -4% (inactive). Moreover, in assay [3], the fluorescence ratio (interference) is 1 (inactive). Besides, the compound was classed as inactive in assay [6], in assay [7], in [9], in [18], in assay [19] and in [20]. For the same compound, in [4], the compound was called inactive.

On to `CN=C(NC#N)NCCSCc1nc[nH]c1C`, for which the inclusion score in assay [17] is 2. Further, the period change in assay [1] is 0.115 h (inactive). In assay [2], the inhibition was 0% (inactive). Besides, the fluorescence ratio (interference) in assay [3] was 1 (inactive). Also, the result in [4] was inactive.

In assay [17], `CC1Cc2ccccc2N1NC(=O)c1ccc(Cl)c(S(N)(=O)=O)c1` (centres undefined) returned an inclusion score of 2. For the same compound, the compound was called inactive in [6], in [7], in assay [8], in [9], in assay [19] and in assay [20].

The values are drawn from PubChem BioAssay.
